This is part of a sample that, as a whole, favours compounds with a hit. Of some 83,000 tested, about 20% had one in any assay.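 For each line, cells grew in 96-well plates with the test compound present at a single concentration for 48 hours.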 Values without a mark were called inactive. The source made the active and inactive calls. How the source made its calls: active means growth percent below 10; inactive means the rest.
Key:
Experiment in all cases: NCI-60 one-dose screen, 48 h (100 = growth as untreated, 0 = no growth, -100 = all killed)
Conditions in all cases: 10 µM unless noted
SK-MEL-2 melanoma = test system: SK-MEL-2 melanoma
EKVX NSCLC = test system: EKVX NSCLC
SN12C renal = test system: SN12C renal
UO-31 renal = test system: UO-31 renal
TK-10 renal = test system: TK-10 renal
ACHN renal = test system: ACHN renal
CAKI-1 renal = test system: CAKI-1 renal
A498 renal = test system: A498 renal
CCRF-CEM leukemia = test system: CCRF-CEM leukemia
MOLT-4 leukemia = test system: MOLT-4 leukemia

Row | Structure (SMILES) | growth (SK-MEL-2 melanoma) | growth (EKVX NSCLC) | growth (SN12C renal) | growth (UO-31 renal) | growth (TK-10 renal) | growth (ACHN renal) | growth (CAKI-1 renal) | growth (A498 renal) | growth (CCRF-CEM leukemia) | growth (MOLT-4 leukemia)
1 | O=[N+]([O-])c1c(O)c(Cl)cc(Cl)c1Cl | 113% | 107% | 101% | 93.6% | 96.8% | 103% | 102% | 110% | 106% | 100%
2 | O=C1CCCCN1c1ccc(C2=NCCCN2)cc1 | 111% | 97.8% | 92.9% | 79.1% | 98.8% | 95.7% | 100% | 93.7% | 116% | 80%
3 | Cc1c2ccccc2nc2cc3c(cc12)[C@H]1CC[C@]2(C)C(=O)CC[C@H]2[C@@H]1CC3 | 103% | 91.5% | 95.4% | 74% | 111% | 95% | 73.7% | 104% | 97.4% | 80.8%
4 | C1CCC(N2CN3c4nonc4N4CN(C5CCCCC5)CN5c6nonc6N(C2)C3C45)CC1 (stereo not given) | 102% | 82.4% | 92.4% | 71.9% | 102% | 103% | 84.9% | 92.9% | 51% | 91.8%
5 | Cc1nn(-c2ccc([N+](=O)[O-])cc2)c2ncnc(N/N=C/c3ccccc3O)c12 | 31.6% | -0.848% (active) | 6.16% (active) | -11.5% (active) | 35.5% | 12% | 3.95% (active) | 65.6% | -12.4% (active) | 4% (active)
6 | Ic1ccc(Nc2nc3nonc3nc2Nc2ccc(I)cc2)cc1 | -55.2% (active) | 4.77% (active) | 7.43% (active) | -0.338% (active) | 2.2% (active) | 4.88% (active) | 7.67% (active) | -22% (active) | -1.76% (active) | -29% (active)
7 | Cc1ccc(OCCOCCOCCOc2ccc(C)n(O)c2=S)c(=S)n1O | 57% | 24.9% | 28.7% | 42% | 64% | 44.6% | 31.7% | 52.5% | 11.2% | 10.7%
8 | COc1ccc(C2C3=C(COC3=O)N(CCO)c3cc4c(cc32)OCO4)cc1OC (stereo not given) | 93.2% | 96.1% | 94.8% | 95.9% | 105% | 101% | 98.4% | 79% | 65.2% | 88.5%
9 | CCOC(=O)C1=C(CCl)N(C)C(=O)NC1c1ccc2c(c1)OCO2 (stereo not given) | 58.8% | 71.9% | 58.6% | 69.5% | 45.2% | 49.5% | 36.7% | 55.8% | 12% | 53.2%
10 | COCC(=O)Oc1cc(-c2ccc(C)cc2C)c(OC(=O)COC)c(-c2ccc(C)cc2C)c1 | 28.9% | 57.1% | 56.4% | 47.7% | 70.9% | -18% (active) | 9.83% (active) | 68.7% | 38.9% | 21.7%
11 | CCC(C)(C)c1ccc(Nc2ccc(Nc3ccc(C(C)(C)CC)cc3)cc2)cc1 | 95.9% | 98.6% | 96.7% | 62.5% | 103% | 97% | 71% | 121% | 87.9% | 76%
12 | Cc1cc2oc(/C=C/c3ccccc3)cc(=O)c2c(C)c1Cl | 103% | 101% | 99.1% | 94.4% | 91.6% | 110% | 84.6% | 142% | 99.2% | 62.6%
13 | CCN(CC)CCCNc1cc(OC)c(OC)c2cccnc12 | 88.1% | 100% | 57.3% | 46.6% | 98.9% | 42.3% | 52.5% | 81.8% | 74.6% | 52.8%
14 | O=C(/C=C/C12c3ccccc3C(c3ccccc31)C1C(=O)NC(=O)C12)c1ccc(I)cc1 (stereo not given) | 56.7% | 66.1% | 50.9% | 46.2% | 66.7% | 67.6% | 60.4% | 56.1% | 1.53% (active) | 6.91% (active)
15 | CSc1nc2ccc(C)cc2cc1/C=C1/C=C(c2ccccc2)NC1=O | 89.5% | 61.4% | 32.6% | 12.8% | -6.59% (active) | -52.8% (active) | 5.73% (active) | 41.7% | 48.3% | 44.1%
